Rows were chosen to be rich in hits. Some 1.2% of all compounds tested hit in one or more screens of this group.
uPA surface inh: blocks generation of uPA at the cell surface | Potency, µM (titrated, usually from 38.3 µM), most hits filed as inhibitors | cell surface uPA generation assay, qHTS | 330,000 tested, 0.31% active; active = well fitted inhibition curve with a large enough effect; inconclusive = small, poorly fitted or top-dose-only effect; inactive = no such curve, though single readings can be large or run the other way; tested in mouse RAW 264.7 cells; also: nearly all actives have a fitted effect of over 55% in size
USP2a inh: USP2a (human) protease inhibition; USP2 core, Ub-CHOP2 coupled fluorogenic reporter, 485/531; Potency, µM (top dose mostly 38.3 µM), most hits filed as inhibitors; 330,000 tested, 0.01% active
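Deubiquitinase activity read as fluorescence (485/531 nm) after Ub-CHOP2 cleavage activates the enterokinase reporter on its substrate; USP2 core 10nM, Ub-CHOP2 and substrate 25nM each, 30min compound preincubation then 60min RT; data normalized to NEM, curves fitted.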
Six1-Eya2 blk: inhibitors of human Six1/Eya2 interaction. activity change, % (no concentration beside the values). AlphaScreen GST-Six1/His-Eya2 binding, biochemical; hits give low values. Q15475+O00167. 360,000 tested, 0.56% active; in the data active = activity change below about -65%; inconclusive = mostly about -30% to -63%
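AlphaScreen with GST-Six1 and His-Eya2 (5X mix: 250 nM and 500 nM), glutathione donor and nickel acceptor beads; buffer 50 mM Tris pH 8.0, 300 mM NaCl, 1 mM TCEP; 1 h at 37 C in the dark.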
CtBP-E1A inh: inhibitors of CtBP/E1A interaction; AlphaScreen GST-E1A/His-CtBP binding, 1536-well; hits give low values; activity change, % (no concentration beside the values); 340,000 tested, 0.49% active; in the data active = activity change below about -65%; inconclusive = mostly about -30% to -63%
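Steps: dispense buffer (Tris pH 8.0, NaCl 300 mM, TCEP 1 mM, BSA, Tween 20); add 5X protein mix (GST-E1A, His-CtBP, 125 nM each); pin 23 nL compound; 2 h at 37 °C, dark; add 5X beads (50 ug/mL); 1 h; read.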
Eya2 inh: blocks the phosphatase activity of human Eya2 | recombinant Eya2, OMFP fluorescence dephosphorylation (OMFP is methylfluorescein phosphate) | Potency, µM (titrated, usually from 76.9 µM), hits mostly inhibitors | 330,000 tested, 0.006% active | AID 488837
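Eya2 protein (added as 0.2 uM solution) was preincubated with compound for 10 min at ambient temperature in 50 mM HEPES pH 7.5, 50 mM NaCl, 5 uM MgCl2, 0.05% BSA, 1 mM DTT. OMFP (added at 50 uM) then reacted 10 min; fluorescence read at 485/525 nm.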
L3MBTL1 block: inhibitors of human L3MBTL1. Q9Y468. AlphaScreen L3MBTL1–H3K9me1 peptide binding. Potency, µM (highest dose often 57.1 µM), actives largely listed as inhibitors. 230,000 tested, 0.66% active. AID 485360; also: nearly all actives have a fitted effect of over 60% in size
Target sequence (Q9Y468 whole entry, looked up): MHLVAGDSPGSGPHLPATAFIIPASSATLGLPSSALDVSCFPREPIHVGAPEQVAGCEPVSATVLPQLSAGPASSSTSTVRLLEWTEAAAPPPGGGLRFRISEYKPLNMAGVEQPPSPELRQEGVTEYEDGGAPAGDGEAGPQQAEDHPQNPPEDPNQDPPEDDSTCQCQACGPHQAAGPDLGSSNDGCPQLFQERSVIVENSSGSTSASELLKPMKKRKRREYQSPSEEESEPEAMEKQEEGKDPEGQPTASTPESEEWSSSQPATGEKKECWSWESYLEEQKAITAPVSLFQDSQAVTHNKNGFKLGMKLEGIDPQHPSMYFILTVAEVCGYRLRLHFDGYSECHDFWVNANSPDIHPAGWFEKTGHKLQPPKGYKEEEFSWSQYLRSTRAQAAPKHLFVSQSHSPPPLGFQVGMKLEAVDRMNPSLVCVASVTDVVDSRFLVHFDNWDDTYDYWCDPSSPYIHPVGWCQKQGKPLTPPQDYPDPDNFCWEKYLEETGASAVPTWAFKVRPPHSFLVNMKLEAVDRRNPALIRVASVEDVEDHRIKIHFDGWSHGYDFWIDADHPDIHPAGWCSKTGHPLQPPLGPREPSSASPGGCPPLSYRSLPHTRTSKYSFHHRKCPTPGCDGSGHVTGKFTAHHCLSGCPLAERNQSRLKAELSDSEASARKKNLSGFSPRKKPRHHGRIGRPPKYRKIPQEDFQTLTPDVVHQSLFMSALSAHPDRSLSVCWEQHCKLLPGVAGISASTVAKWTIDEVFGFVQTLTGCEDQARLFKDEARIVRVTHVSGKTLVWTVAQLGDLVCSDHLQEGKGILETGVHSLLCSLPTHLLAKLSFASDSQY
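Displacement of a biotinylated histone H3(1-15) peptide monomethylated at Lys9 (75 nM) from L3MBTL1 (50 nM) was measured by AlphaScreen after a 30 min room-temperature compound incubation; cefsulodin titration served as intraplate control.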
Large screens that a line does not name were inactive. Unless noted, calls follow the shape of the dose curve; as a rule, active = well fitted curve in the direction sought with a large enough effect; inconclusive = small, poorly fitted or top-dose-only effect, or another doubt; inactive = no such curve, though single readings can be large; an effect the other way counts as inactive or inconclusive.

Cc1ccc(S(=O)(=O)NCC(=O)NCC(=O)N2CCN(c3ncccn3)CC2)cc1C	none
CC(/C=C/c1ccco1)=N\NC(=O)CNc1ccc2ccccc2c1	L3MBTL1 block 35µM (no result: CtBP-E1A inh)
O=[N+]([O-])c1ccc(O)c2ncccc12	uPA surface inh inconclusive, Six1-Eya2 blk -91, CtBP-E1A inh -96, L3MBTL1 block inconclusive
Nc1c(S(=O)(=O)c2cccs2)c2nc3ccccc3nc2n1CCc1ccccc1	none (no result: uPA surface inh, Six1-Eya2 blk, CtBP-E1A inh)
CCC(=O)Nc1ccc(Cl)c(-c2nc3ncccc3o2)c1	Six1-Eya2 blk -68, CtBP-E1A inh inconclusive
O=C(NC1CCN(C(=S)Nc2ccc(F)cc2)CC1)C1CCCCC1	none (no result: L3MBTL1 block)
CCOc1ccccc1N1C(=O)CC(Nc2ccc(N3CCOCC3)cc2)C1=O (centres undefined)	USP2a inh inconclusive, L3MBTL1 block 28.2µM
COC(=O)/C=C1/SC(=NC(=O)c2ccc(Cl)cc2)NC1=O	none (no result: USP2a inh, Eya2 inh, L3MBTL1 block)
Cc1n[nH]c(=S)n(/N=C/c2cccc([N+](=O)[O-])c2)c1=O	Six1-Eya2 blk inconclusive, CtBP-E1A inh -66
O=C(Cc1ccc(Br)cc1)NCCCn1ccnc1	Eya2 inh inconclusive
COC(=O)C=CC(=NNc1ccccc1)c1ccccc1	none (no result: USP2a inh, Eya2 inh, L3MBTL1 block)
Cc1ccc(S(=O)(=O)NCc2ccccc2Br)cc1	none (no result: uPA surface inh, USP2a inh, Eya2 inh, L3MBTL1 block)
O=C1CCCC2=C1C(c1ccco1)Nc1ccc3ccccc3c12 (centres undefined)	USP2a inh inconclusive, Six1-Eya2 blk inconclusive, L3MBTL1 block 3.16µM
Nc1nc(N)c2cc(Sc3ccc(Cl)cc3)ccc2n1	none (no result: uPA surface inh, USP2a inh, Eya2 inh, L3MBTL1 block)
COc1cccc(CN(C)C(=O)c2ccc(NC(=O)CC3SC(N4CCCC4)=NC3=O)cc2)c1OC (centres undefined)	none
O=S(=O)(c1ccc(OCC2CO2)cc1)c1ccc(OCC2CO2)cc1 (centres undefined)	uPA surface inh 5.6µM (no result: CtBP-E1A inh)
COCCN(CC(=O)Nc1cccc(C)c1C)C(=O)Cn1cnc2ccccc2c1=O	none
Cc1cc(C)cc(NC(=O)CSc2nc(N)c(NC(=O)c3ccc(Br)o3)c(=O)[nH]2)c1	none (no result: L3MBTL1 block)
Oc1ccc(/C=N/N=C/c2ccc(O)c(O)c2)cc1O	L3MBTL1 block 8.9µM
CN(C)S(=O)(=O)c1ccc(C(=O)Nc2nnc(-c3cccs3)o2)cc1	uPA surface inh inconclusive (no result: CtBP-E1A inh)
c1ccc(N=NC2=NN(c3ccccc3)CS2)cc1	Six1-Eya2 blk -77, CtBP-E1A inh inconclusive (no result: uPA surface inh, USP2a inh, Eya2 inh, L3MBTL1 block)
Cc1c(CCC(=O)O)c(=O)oc2c(C)c3occ(-c4ccc(Cl)cc4)c3cc12	Six1-Eya2 blk -86.3, CtBP-E1A inh -80.6 (no result: L3MBTL1 block)
COc1ccc(C(C)=O)c(Oc2cc(NN3CCCCC3)c([N+](=O)[O-])cc2[N+](=O)[O-])c1	none
O=C1CCCC(O)=C1N=Nc1cccc(C(=O)O)c1	L3MBTL1 block 8.9µM
O=[N+]([O-])c1ccc(O)c2cccnc12	none (no result: L3MBTL1 block)
O=[N+]([O-])c1cccc(/C=N/Nc2nc(NCc3ccccc3)nc(N3CCOCC3)n2)c1O	uPA surface inh inconclusive, Six1-Eya2 blk -94.0, CtBP-E1A inh -66.7
COC(=O)c1ccc2c(c1O)C(=O)c1ccccc1C2=O	Six1-Eya2 blk inconclusive, CtBP-E1A inh inconclusive (no result: L3MBTL1 block)
Cc1c(CCC(=O)O)c(=O)oc2cc3occ(-c4ccc(Br)cc4)c3cc12	Six1-Eya2 blk inconclusive, CtBP-E1A inh inconclusive (no result: L3MBTL1 block)
COc1ccc(CCn2c(N)c(S(=O)(=O)c3cccs3)c3nc4ccccc4nc32)cc1OC	Six1-Eya2 blk -67
Cc1c(CCC(=O)O)c(=O)oc2cc3occ(-c4ccc(Cl)cc4)c3cc12	Six1-Eya2 blk inconclusive, CtBP-E1A inh -71.0 (no result: L3MBTL1 block)
O=[N+]([O-])c1ccccc1N=Nc1ccc(O)cc1O	none (no result: USP2a inh, Eya2 inh, L3MBTL1 block)
CCCCNC(=O)C[C@@H]1C[C@@]2(C(=O)OCC)CCCC=C2N(CCC2=CCCCC2)C1=O	none (no result: uPA surface inh, USP2a inh, Eya2 inh, L3MBTL1 block)
CC(=NNC(=O)c1ccncc1)c1ccccc1O	Six1-Eya2 blk -70.6, CtBP-E1A inh -75.0 (no result: USP2a inh, Eya2 inh, L3MBTL1 block)
CCOC(=O)c1ccc(NC(=O)CSc2nc(N)c(NC(=O)c3ccc(Br)o3)c(=O)[nH]2)cc1	Six1-Eya2 blk -79.4, CtBP-E1A inh inconclusive (no result: L3MBTL1 block)
O=C1CNC(=O)/C(=C/c2ccco2)N1	L3MBTL1 block 35µM
CNC(=O)N1CCC(C(=O)c2c(C)c(C)c(C)c(C)c2C)CC1	none (no result: L3MBTL1 block)
COc1cc(NC(=O)c2cccs2)c(OC)cc1NC(=O)CCC(=O)Nc1ccc(C)cc1	Six1-Eya2 blk inconclusive, CtBP-E1A inh inconclusive (no result: L3MBTL1 block)
O=C(O)CN(CCO)CCN(CC(=O)O)CC(=O)O	none (no result: uPA surface inh, Six1-Eya2 blk, CtBP-E1A inh)
Cc1n[nH]c(=S)n(/N=C/c2ccccn2)c1=O	Six1-Eya2 blk -79, CtBP-E1A inh -87
COc1cccc(-c2nc3ccccc3s2)c1	none (no result: L3MBTL1 block)
O=C(CSc1nnc(-c2ccco2)c(-c2ccco2)n1)Nc1ccccc1	Six1-Eya2 blk inconclusive, CtBP-E1A inh inconclusive, L3MBTL1 block 4µM
CCCSC1=N/C(=C\C=C\c2ccco2)C(=O)S1	Six1-Eya2 blk inconclusive, L3MBTL1 block 5.62µM
COc1ccc(C(=O)c2ccc(OC)c(N)c2)cc1N	L3MBTL1 block inconclusive
CCn1c(C)c(C)c2cc(C(=O)NCCCN3CCCCC3C)ccc21 (centres undefined)	none (no result: L3MBTL1 block)
COc1ccc(-c2nc3ccccc3s2)cc1	uPA surface inh 3.55µM (no result: CtBP-E1A inh)
Cc1ccc(/C=C2/NC(=O)N(Cc3ccc(Br)cc3)C2=O)o1	none
NS(=O)(=O)c1ccc(-c2ccc(/C=C3\SC(=S)N(C4CCS(=O)(=O)C4)C3=O)o2)cc1 (centres undefined)	uPA surface inh inconclusive (no result: L3MBTL1 block)

Bioassay records deposited in PubChem by National Center for Advancing Translational Sciences (NCATS).
